“And” between values parts separate entries of the source, which are not always exact repeats. Identical values can stand only once. Results filed as inconclusive are left out. The source made the active and inactive calls. The calls were made as follows, unless noted: active = hit-call score of the fitted dose curve at least 0.9, where 1 is the maximum; inactive = score below 0.9.
Legend:
[1] = molecular target: Oxysterols receptor LXR-beta (Homo sapiens) (UniProt P55055); assay: ATG_LXRb_TRANS: Attagene TRANS-FACTORIAL HepG2 Assay for human Liver X Receptor beta (LXRb) (AID 2282981; active = hit-call score of the fitted dose curve at least 0.9, where 1 is the maximum); details: HepG2 Attagene TRANS GAL4-LXRb reporter, mRNA
Method in brief: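 HepG2 cells transiently transfected with GAL4-UAS reporter units for chimeric NR-Gal4 proteins, dosed for 24 h. Reporter transcripts measured by RT-PCR and capillary electrophoresis; gain-of-signal fitting relative to DMSO.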

[2] = ATG_M_06_TRANS: Attagene TRANS-FACTORIAL HepG2 Assay for M06 Transcription Factor (Internal Marker) (AID 2282983; active = hit-call score of the fitted dose curve at least 0.9, where 1 is the maximum); details: HepG2 Attagene TRANS M06 internal marker reporter
Method in brief: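 HepG2 cells transiently transfected with GAL4-UAS multiple reporter units, dosed 24 h. Reporter RNA reverse-transcribed, PCR-amplified, 6-FAM-labeled, HpaI-digested and quantified by capillary electrophoresis; this internal-marker signal fitted upward relative to DMSO.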

[3] = ATG_M_32_TRANS: Attagene TRANS-FACTORIAL HepG2 Assay for M32 Transcription Factor (Internal Marker) (AID 2282984; active = hit-call score of the fitted dose curve at least 0.9, where 1 is the maximum); details: HepG2 Attagene TRANS M32 internal marker reporter
Method in brief: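 HepG2 cells transiently transfected with GAL4-UAS reporter units, dosed for 24 hours. Reporter mRNA quantified by RT-PCR, 6-FAM labelling, HpaI digestion and capillary electrophoresis; internal-marker signal fitted upward relative to DMSO.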

[4] = molecular target: Transcriptional activator Myb (Homo sapiens) (UniProt P10242); assay: ATG_Myb_CIS: Attagene CIS-FACTORIAL HepG2 Assay for human Myeloblastosis (Myb) Proto-Oncogene Transcription Factor (AID 2282986); details: HepG2 Attagene CIS-FACTORIAL Myb reporter transcription; actives raise or lower the signal
Method in brief: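 Reporter transcript levels, quantified by fluorescent RT-PCR and capillary electrophoresis, serve as the read-out. Transfected HepG2 cells carrying cis-promoter reporter units are dosed for 24 hours, and curves are fitted bidirectionally against DMSO controls.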

[5] = molecular target: Nuclear respiratory factor 1 (Homo sapiens) (UniProt Q16656); assay: ATG_NRF1_CIS: Attagene CIS-FACTORIAL HepG2 Assay for human Nuclear Respiratory Factor 1 (NRF1) Orphan Gene (AID 2282987); details: HepG2 NRF1 cis-element reporter, Attagene multiplex; actives raise or lower the signal
Method in brief: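 Multiplexed cis-reporter assay, HepG2 cells, 24 h treatment. Total RNA → oligo(dT) RT → PCR with reporter-specific primers → 6-FAM primer extension → HpaI cut → CE. Bidirectional fit vs DMSO.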

[6] = ATG_NFI_CIS: Attagene CIS-FACTORIAL HepG2 Assay for human Nuclear Factor I (NFI) (AID 2282989); details: HepG2 cis-regulatory reporter, NFI response element transcription; actives raise or lower the signal
Method in brief: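 Reporter transcription driven by endogenous transcription factors in HepG2 cells; 24 h treatment. Quantitation by labelled RT-PCR fragments on capillary electrophoresis, gain- or loss-of-signal relative to DMSO.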

[7] = ATG_NF_kB_CIS: Attagene CIS-FACTORIAL HepG2 Assay for human Nuclear Factor Kappa B (NF-kB) (AID 2282991); details: HepG2 Attagene cis-factorial NF-kB reporter mRNA; actives raise or lower the signal
Method in brief: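 Transient MRTU transfection of human HepG2 liver cells → 24 h chemical exposure → total RNA, oligo(dT) RT → PCR, 6-FAM primer extension, HpaI digest 2 h 37 C → CE fragment analysis. Bidirectional fitting, DMSO negative control.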

[8] = ATG_NRF2_ARE_CIS: Attagene CIS-FACTORIAL HepG2 Assay for human Nuclear Factor Erythroid 2 Related Factor 2 (NFR2) response to Antioxidant Response Elements (ARE) (AID 2282992); details: HepG2 Attagene ARE/NRF2 reporter, transcription factor activity; actives raise or lower the signal;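 as to AC50: reporter mRNA level measured by RT-PCR and capillary electrophoresis fluorescence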
Method in brief: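 Transient MRTU transfection of HepG2; 24 h compound exposure; TriZol RNA, RT with oligo(dT), PCR, 6-FAM primer extension, HpaI cut, CE. Bidirectional fit vs DMSO.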

[9] = ATG_Oct_MLP_CIS: Attagene CIS-FACTORIAL HepG2 Assay for human Octamer-Binding Transcription Factor (Oct) (AID 2282993); details: HepG2 Attagene cis-factorial Oct reporter, mRNA; actives raise or lower the signal
Method in brief: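 Transfected HepG2 cells, 24 h treatment. Reporter mRNA quantified by RT-PCR–capillary electrophoresis; bidirectional fitting against DMSO.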

[10] = molecular target: human Peroxisome Proliferator-activated Receptor alpha (PPARa), PPARA (gene 5465) (UniProt Q07869); assay: ATG_PPARa_TRANS: Attagene TRANS-FACTORIAL HepG2 Assay for human Peroxisome Proliferator-activated Receptor alpha (PPARa) (AID 2283001; active = hit-call score of the fitted dose curve at least 0.9, where 1 is the maximum;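 as to AC50: potency for gain of reporter signal over DMSO so agonist or activator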)
Method in brief: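 HepG2 cells transiently transfected with multiplexed GAL4-UAS reporters driven by exogenous chimeric NR-Gal4 proteins; reporter mRNA measured after 24 h dosing. Read-out by RT-PCR, 6-FAM labelling, HpaI digestion and capillary electrophoresis; gain of signal versus DMSO.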

[11] = molecular target: Cellular tumor antigen p53 (Homo sapiens) (UniProt P04637); assay: ATG_p53_CIS: Attagene CIS-FACTORIAL HepG2 Assay for human p53 Transcription Factor (AID 2282994); details: HepG2 p53 cis-element reporter, Attagene mRNA; actives raise or lower the signal
Method in brief: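 HepG2, transient MRTU transfection (cis promoter elements, endogenous TFs); 24 h dosing; RNA isolation, RT-PCR, 6-FAM primer extension, HpaI digest, CE fluorescence; bidirectional fit vs DMSO.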

[12] = BSK_3C_TissueFactor: BioMAP Diversity Plus: 3C Assay for Tissue Factor Biomarker Activity (AID 2282997); details: BioMAP 3C HUVEC, tissue factor biomarker readout; actives raise or lower the signal
Method in brief: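 HUVEC were treated 24 h, then surface tissue factor measured by ELISA and fitted bidirectionally against DMSO. Parallel SRB total-protein staining assessed overt cytotoxicity at the same time point.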

[13] = BSK_3C_uPAR: BioMAP Diversity Plus: 3C Assay for Urokinase-type plasminogen activator receptor (uPAR) Biomarker Activity (AID 2282998); details: BioMAP 3C HUVEC, uPAR biomarker ELISA; actives raise or lower the signal
Method in brief: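 Readout: ELISA for surface uPAR. System: human umbilical vein endothelial primary cells, 24 h after chemical exposure. Analysis: bidirectional fit, DMSO baseline.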

[14] = BSK_3C_VCAM1: BioMAP Diversity Plus: 3C Assay for Vascular cell adhesion molecule 1 (VCAM1) Biomarker Activity (AID 2282999); details: BioMAP 3C HUVEC, VCAM1 ELISA, cytokine-stimulated; actives raise or lower the signal
Method in brief: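 Human umbilical vein endothelial cells (3C system), biomarker read by ELISA 24 h after dosing; bidirectional fit against DMSO baseline. Cytotoxicity tracked by SRB total-protein staining in parallel cultures at biomarker time.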

[15] = molecular target: Hepatocyte nuclear factor 4-alpha (Homo sapiens) (UniProt P41235); assay: ATG_HNF4a_TRANS: Attagene TRANS-FACTORIAL HepG2 Assay for human Hepatocyte Nuclear Factor 4 alpha (HNF4a) (AID 2282982; active = hit-call score of the fitted dose curve at least 0.9, where 1 is the maximum); details: HepG2 HNF4a transactivation reporter, mRNA readout
Method in brief: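 HepG2 cells transiently transfected with HNF4a-Gal4 chimera and GAL4-UAS reporter units, dosed for 24 h. Reporter mRNA measured by RT-PCR, fluorescent primer extension and capillary electrophoresis; gain-of-signal fitted relative to DMSO.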

[16] = molecular target: Nuclear receptor subfamily 4 group A member 2 (Homo sapiens) (UniProt P43354); assay: ATG_NURR1_TRANS: Attagene TRANS-FACTORIAL HepG2 Assay for human Nuclear Receptor Related Protein 1 (NURR1) (AID 2282985; active = hit-call score of the fitted dose curve at least 0.9, where 1 is the maximum); details: HepG2 Attagene TRANS reporter, mRNA readout
Method in brief: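 HepG2 cells transiently transfected with NURR1-Gal4 chimera and GAL4-UAS reporter units; after 24 hr compound exposure, reporter mRNA quantified by RT-PCR and capillary electrophoresis; gain of signal fitted against DMSO.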

[17] = molecular target: Myc proto-oncogene protein (Homo sapiens) (UniProt P01106); assay: ATG_Myc_CIS: Attagene CIS-FACTORIAL HepG2 Assay for human Myelocytomatosis (Myc) Proto-Oncogene Transcription Factor (AID 2282990); details: HepG2, Attagene cis-reporter transcription factor activity; actives raise or lower the signal
Method in brief: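 Fluorescence intensity of reporter-specific cDNA fragments, separated by capillary electrophoresis, gives the signal. Transfected HepG2 cells carrying cis-promoter reporter constructs are incubated with compound for 24 h; DMSO serves as baseline.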

[18] = BSK_4H_Eotaxin3: BioMAP Diversity Plus: 4H Assay for Eotaxin 3 Biomarker Activity (AID 2283000); details: primary human endothelial cells (HUVEC); actives raise or lower the signal;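 also: CCL26 protein level quantified by ELISA in parallel with SRB cytotoxicity check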
Method in brief: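 Eotaxin-3 (CCL26) levels were measured by ELISA in HUVEC primary cultures 24 h post-dosing. Gain or loss of signal was fitted in both directions, with DMSO serving as baseline and negative control.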

Measured: AC50

Chain of Hepatocyte nuclear factor 4-alpha (Homo sapiens) (P41235 whole entry, looked up, the tested form may be a part): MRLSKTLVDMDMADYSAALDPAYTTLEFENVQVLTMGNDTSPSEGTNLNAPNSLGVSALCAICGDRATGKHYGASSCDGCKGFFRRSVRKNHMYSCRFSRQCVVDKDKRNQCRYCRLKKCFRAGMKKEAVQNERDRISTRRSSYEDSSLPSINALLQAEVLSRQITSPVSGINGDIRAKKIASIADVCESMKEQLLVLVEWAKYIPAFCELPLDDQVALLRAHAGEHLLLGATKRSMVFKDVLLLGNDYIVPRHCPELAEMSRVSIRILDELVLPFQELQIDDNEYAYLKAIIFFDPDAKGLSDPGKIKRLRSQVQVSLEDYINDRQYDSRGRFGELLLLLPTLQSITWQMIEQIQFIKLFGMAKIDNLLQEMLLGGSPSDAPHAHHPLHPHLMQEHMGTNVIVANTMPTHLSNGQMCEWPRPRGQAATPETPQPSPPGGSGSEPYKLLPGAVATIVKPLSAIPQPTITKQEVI
Chain of Cellular tumor antigen p53 (Homo sapiens) (P04637 whole entry, looked up): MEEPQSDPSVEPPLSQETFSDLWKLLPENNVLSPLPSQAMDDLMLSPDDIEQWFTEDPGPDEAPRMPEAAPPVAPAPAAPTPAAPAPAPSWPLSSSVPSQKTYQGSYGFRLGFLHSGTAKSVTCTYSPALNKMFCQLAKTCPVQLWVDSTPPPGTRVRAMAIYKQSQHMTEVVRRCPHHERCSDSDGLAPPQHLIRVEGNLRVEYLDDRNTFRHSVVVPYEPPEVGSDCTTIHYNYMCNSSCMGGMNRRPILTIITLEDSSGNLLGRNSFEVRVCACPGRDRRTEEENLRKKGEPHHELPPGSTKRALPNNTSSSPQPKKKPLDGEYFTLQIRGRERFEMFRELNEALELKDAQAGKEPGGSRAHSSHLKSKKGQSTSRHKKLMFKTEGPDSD
Chain of Myc proto-oncogene protein (Homo sapiens) (P01106 whole entry, looked up, the tested form may be a part): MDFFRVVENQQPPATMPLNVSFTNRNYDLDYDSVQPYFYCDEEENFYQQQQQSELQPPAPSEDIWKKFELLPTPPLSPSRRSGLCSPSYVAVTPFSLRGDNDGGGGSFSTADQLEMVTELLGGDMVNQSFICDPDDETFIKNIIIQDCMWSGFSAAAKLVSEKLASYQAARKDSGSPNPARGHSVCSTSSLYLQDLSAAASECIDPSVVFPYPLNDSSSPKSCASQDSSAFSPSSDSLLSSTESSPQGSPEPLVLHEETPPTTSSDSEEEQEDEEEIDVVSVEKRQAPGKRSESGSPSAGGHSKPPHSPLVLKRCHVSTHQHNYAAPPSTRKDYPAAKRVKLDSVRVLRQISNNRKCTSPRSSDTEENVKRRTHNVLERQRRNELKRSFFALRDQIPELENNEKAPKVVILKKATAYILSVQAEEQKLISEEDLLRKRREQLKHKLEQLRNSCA
Chain of Nuclear receptor subfamily 4 group A member 2 (Homo sapiens) (P43354 whole entry, looked up, the tested form may be a part): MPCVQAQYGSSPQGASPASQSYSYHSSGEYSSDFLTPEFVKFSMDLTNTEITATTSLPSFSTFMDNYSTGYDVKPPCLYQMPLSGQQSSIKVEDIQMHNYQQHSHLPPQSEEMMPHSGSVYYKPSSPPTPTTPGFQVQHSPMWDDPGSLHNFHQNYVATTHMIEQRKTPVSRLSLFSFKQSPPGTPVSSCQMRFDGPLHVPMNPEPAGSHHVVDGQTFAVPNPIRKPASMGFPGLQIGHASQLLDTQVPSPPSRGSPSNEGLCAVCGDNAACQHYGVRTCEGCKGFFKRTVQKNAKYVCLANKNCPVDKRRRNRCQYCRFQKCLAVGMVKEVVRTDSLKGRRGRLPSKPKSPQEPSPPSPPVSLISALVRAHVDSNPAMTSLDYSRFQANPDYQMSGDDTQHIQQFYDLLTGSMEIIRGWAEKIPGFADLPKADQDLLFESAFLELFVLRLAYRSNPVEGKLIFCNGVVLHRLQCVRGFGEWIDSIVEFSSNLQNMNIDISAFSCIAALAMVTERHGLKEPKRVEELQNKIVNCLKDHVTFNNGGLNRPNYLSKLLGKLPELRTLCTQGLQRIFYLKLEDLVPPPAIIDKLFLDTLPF
Chain of Oxysterols receptor LXR-beta (Homo sapiens) (P55055 whole entry, looked up, the tested form may be a part): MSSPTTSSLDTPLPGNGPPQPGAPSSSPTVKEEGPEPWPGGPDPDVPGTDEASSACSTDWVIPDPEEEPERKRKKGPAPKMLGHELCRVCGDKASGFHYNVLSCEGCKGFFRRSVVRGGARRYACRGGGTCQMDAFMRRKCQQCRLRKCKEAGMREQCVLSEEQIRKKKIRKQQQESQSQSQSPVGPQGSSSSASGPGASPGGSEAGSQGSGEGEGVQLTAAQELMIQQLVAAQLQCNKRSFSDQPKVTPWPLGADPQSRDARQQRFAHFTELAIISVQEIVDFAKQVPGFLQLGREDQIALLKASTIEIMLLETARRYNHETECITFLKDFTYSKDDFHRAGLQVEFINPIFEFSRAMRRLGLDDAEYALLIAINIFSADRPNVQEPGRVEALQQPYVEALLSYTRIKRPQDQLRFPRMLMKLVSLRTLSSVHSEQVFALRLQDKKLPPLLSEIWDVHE
Chain of Transcriptional activator Myb (Homo sapiens) (P10242 whole entry, looked up): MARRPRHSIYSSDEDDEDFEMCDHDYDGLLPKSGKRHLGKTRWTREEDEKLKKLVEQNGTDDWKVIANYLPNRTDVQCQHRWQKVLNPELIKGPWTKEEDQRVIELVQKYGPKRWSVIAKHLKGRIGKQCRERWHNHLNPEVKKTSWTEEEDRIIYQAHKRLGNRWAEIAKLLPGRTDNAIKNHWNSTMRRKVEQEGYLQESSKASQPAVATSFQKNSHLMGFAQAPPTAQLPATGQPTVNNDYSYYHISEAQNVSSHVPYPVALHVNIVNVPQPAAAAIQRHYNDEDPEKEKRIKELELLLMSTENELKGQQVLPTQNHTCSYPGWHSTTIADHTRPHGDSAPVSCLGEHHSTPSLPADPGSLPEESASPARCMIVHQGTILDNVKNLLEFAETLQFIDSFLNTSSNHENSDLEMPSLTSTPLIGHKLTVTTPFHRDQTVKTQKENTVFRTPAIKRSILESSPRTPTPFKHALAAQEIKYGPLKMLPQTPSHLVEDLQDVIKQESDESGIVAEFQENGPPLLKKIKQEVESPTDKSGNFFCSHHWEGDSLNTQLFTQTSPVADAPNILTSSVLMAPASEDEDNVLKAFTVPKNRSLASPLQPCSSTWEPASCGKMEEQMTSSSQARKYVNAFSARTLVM
Chain of human Peroxisome Proliferator-activated Receptor alpha (PPARa), PPARA (gene 5465) (Q07869 whole entry, looked up, the tested form may be a part): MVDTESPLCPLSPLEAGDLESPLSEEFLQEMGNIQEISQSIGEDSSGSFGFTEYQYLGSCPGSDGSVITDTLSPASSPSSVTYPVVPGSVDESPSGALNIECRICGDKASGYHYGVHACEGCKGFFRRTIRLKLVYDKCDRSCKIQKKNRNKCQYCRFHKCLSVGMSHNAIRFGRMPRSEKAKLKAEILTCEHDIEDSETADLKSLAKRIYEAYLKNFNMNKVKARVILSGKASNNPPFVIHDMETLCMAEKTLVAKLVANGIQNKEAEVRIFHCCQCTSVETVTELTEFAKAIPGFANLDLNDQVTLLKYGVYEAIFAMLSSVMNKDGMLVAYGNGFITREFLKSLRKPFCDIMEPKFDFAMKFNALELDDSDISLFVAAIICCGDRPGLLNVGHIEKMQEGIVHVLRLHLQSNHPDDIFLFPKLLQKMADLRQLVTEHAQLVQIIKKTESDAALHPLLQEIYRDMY
Chain of Nuclear respiratory factor 1 (Homo sapiens) (Q16656 whole entry, looked up): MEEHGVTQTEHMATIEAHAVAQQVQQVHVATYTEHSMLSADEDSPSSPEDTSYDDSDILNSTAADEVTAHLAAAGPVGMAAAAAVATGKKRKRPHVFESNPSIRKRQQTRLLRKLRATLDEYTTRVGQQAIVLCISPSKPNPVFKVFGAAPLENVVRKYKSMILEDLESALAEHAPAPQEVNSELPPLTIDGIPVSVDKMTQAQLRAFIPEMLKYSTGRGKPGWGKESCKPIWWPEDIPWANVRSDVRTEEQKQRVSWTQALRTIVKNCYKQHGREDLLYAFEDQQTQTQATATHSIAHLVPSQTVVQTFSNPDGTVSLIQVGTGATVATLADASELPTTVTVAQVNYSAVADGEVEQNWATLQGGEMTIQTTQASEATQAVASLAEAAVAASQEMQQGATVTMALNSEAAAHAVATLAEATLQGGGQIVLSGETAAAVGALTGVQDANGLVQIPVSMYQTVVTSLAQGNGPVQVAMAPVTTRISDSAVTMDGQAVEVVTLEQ

O=S(=O)(O)c1ccccc1
inactive: [1] | [2] | [3] | [4] | [5] | [6] | [7] | [8] | [9] | [10]

Oc1c(Cl)cc(Cl)cc1Sc1cc(Cl)cc(Cl)c1O
active: [8] 3 µM | [9] 3.57 µM | [12] 22.2 µM and 21 µM | [13] 3.97 µM and 7.82 µM | [14] 31.3 µM and 28.6 µM | [10] 11.1 µM
inactive: [1] | [2] | [4] | [5] | [6] | [11]

CC(C)(C)C1CCCCC1O (stereo not given)
inactive: [15] | [16] | [4] | [5] | [6] | [17] | [8] | [9] | [11]

CC1=NN(c2ccccc2)C(=O)C1
inactive: [1] | [2] | [3] | [4] | [5] | [6] | [17] | [7] | [8] | [9] | [11] | [13] | [14] | [18] | [10]
active: [12] 4.46 µM

O=C1Cc2ccccc2N1c1c(Cl)cccc1Cl
inactive: [15] | [3] | [16] | [4] | [5] | [6] | [17] | [7] | [9]
active: [8] 23.2 µM

Clc1ccc(Nc2nnc(Cc3ccncc3)c3ccccc23)cc1
active: [16] 42 µM | [8] 18.7 µM
inactive: [15] | [3] | [4] | [5] | [6] | [17] | [7] | [9] | [11] | [12] | [13] | [14]

CS(=O)(=O)c1ccc([C@@H](CC2CCCC2)C(=O)Nc2cnccn2)cc1Cl
active: [9] 122 µM
inactive: [1] | [2] | [3] | [4] | [11] | [12] | [13] | [14] | [10]

c1ccc2c(c1)CCC2
inactive: [1] | [4] | [5] | [6] | [7] | [8] | [9] | [11] | [10]

Reference: PubChem BioAssay (EPA / NIEHS)
